Bioassay records as filed in PubChem BioAssay.
An excerpt weighted towards active compounds, which were near 4.8% of everything screened.
hcDAF-12 act – activates DAF-12 receptor from parasite H. contortus. HEK293 hcDAF-12 lit1-tk-luc reporter, luminescence; 0% DMSO, 100% Δ7-dafachronic acid. activation, % at 6.8 µM. hit rate 1.4% among 370,000;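 active = activation above the mean of all tested compounds plus 3 SD, cut at about 5.5% in these data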;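 also: 100% = response to 3 µM Δ7-dafachronic acid high control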
DAX1 inh-1 – inhibits human nuclear receptor DAX1. HEK293 Gal4-DAX1 luciferase reporter, luminescence. hit rate 0.99% among 340,000. inhibition, % at 6.75 µM. P51843;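 active = inhibition above the mean over all tested compounds plus 3 SD, cut at about 4.2% in these data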;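 also: 0% = DAX1-transfected cells with DMSO and 100% = empty-vector control cells with DMSO; inhibition shows as a rise in luminescence from relieved DAX1 repression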
Target sequence (P51843 207-470 limits assumed): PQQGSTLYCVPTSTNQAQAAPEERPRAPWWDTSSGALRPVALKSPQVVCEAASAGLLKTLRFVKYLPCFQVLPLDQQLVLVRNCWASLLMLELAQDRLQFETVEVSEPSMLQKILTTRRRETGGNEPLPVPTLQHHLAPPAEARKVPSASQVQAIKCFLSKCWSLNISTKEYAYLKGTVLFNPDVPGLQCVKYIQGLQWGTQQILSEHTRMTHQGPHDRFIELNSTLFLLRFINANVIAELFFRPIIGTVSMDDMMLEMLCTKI
ssDAF-12 act – activators of S. stercoralis DAF-12 nuclear receptor. HEK293 ssDAF-12/GRIP1 lit1-tk-luc reporter, luminescence; % of 3 µM dafachronic acid response. activation, % at 6.8 µM. hit rate 1% among 370,000. AID 652126;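 active = activation above the mean over all tested compounds plus 3 SD, cut at about 0.9% in these data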;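 also: 0% = DMSO-only wells and 100% = 3 µM delta7-dafachronic acid wells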
hgDAF12 agonist – hgDAF-12 agonism, primary luciferase screen. hit rate 1.8% among 370,000. HEK293 GAL4-hgDAF12 UAS-luciferase reporter, agonist luminescence; normalized to butyrate control. activation, % at 6.8 µM;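 active = activation above a cutoff set at the mean of all screened compounds plus 3 SD, cut at about 10% in these data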;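 also: 0% = DMSO wells and 100% = sodium butyrate wells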
DAX1 inh-2 – DAX1 (NR0B1) inhibition, primary screen. inhibition, % at 6.8 µM. hit rate 1.1% among 370,000. AID 652010. HEK293T StAR-luciferase reporter, SF-1/DAX-1 repression relief;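 active = inhibition above the mean over all tested compounds plus 3 SD, cut at about 3.6% in these data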;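 also: 0% = DAX-1 cells with DMSO and 100% = cells lacking DAX-1 with DMSO; higher inhibition means more luminescence from relief of DAX-1 repression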
SMARCA2 act – SMARCA2 function activation, primary screen; MG213 cells, MMTV-luciferase reporter, dexamethasone, overnight; activation, % at 9.1 µM; hit rate 1% among 370,000; AID 652017; in the data active = activation above about 7.8%;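 also: 0% = vehicle wells and 100% = reference activator wells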
Numbers without * were called inactive; / = no result given.

SMILES	hcDAF-12 act	DAX1 inh-1	ssDAF-12 act	hgDAF12 agonist	DAX1 inh-2	SMARCA2 act
COc1cc(/C=C/[N+](=O)[O-])ccc1OC(=O)c1cccnc1	4.7	0.5	1.3*	-1.6	-0.2	-1.0
c1ccc(-c2nc(N3CCOCC3)s[n+]2-c2ccccc2)cc1	3.3	1.7	-0.1	11.6*	2.2	-0.4
O=C(c1cc(Br)ccc1Cl)N1CCC2(CC1)OCCO2	0.1	2.2	-0.9	-0.2	0.4	0.8
Cc1c(CC(=O)N2C[C@H]3C[C@@H](C2)c2cccc(=O)n2C3)c(=O)oc2cc(O)c(Cl)cc12	2.2	3.3	-1.1	-3.4	1.3	-0.3
Cc1ccccc1C(=O)NCCN1CCC2(CC1)C(=O)NCN2c1ccccc1	-2.0	/	-0.3	1.0	1.0	-2.9
Nc1ccc2c(c1)oc1ccccc12	1.9	1.2	-0.9	11.2*	2.0	-0.6
O=c1[nH]c2cc(Cl)ccc2n1C1CCN(Cc2ccc(-c3nc4ccccc4nc3-c3ccccc3)cc2)CC1	-2.2	/	-0.8	0.8	-0.7	-2.5
O=c1cc(CN2CCNCC2)nc2sccn12	0.3	4.9*	-1.2	1.1	0.1	-3.3
O=C(NCCN1CCC2(CC1)C(=O)NCN2c1ccccc1)c1cccc2c1-c1ccccc1C2=O	1.7	/	0.8	1.0	0.2	-3.1
Cc1cc(=O)oc2c(C)c(OCC(=O)N3CCC(C(=O)O)(c4ccccc4)CC3)ccc12	-1.5	4.6*	-0.6	3.2	0.5	-1.6
Cc1cc(N2CCNC[C@H]2C)ccc1N1CCN[C@@H](C)C1	0.6	/	-1.5	1.1	1.9	4.4
C=CCn1c(O)c(C(CC)=Nc2cccc(C(F)(F)F)c2)c(=O)[nH]c1=O	6.1*	0.2	0.0	-0.3	-0.4	-2.4
Cc1cc(NC(=O)COC(=O)c2c(C)nn(Cc3ccccc3)c2C)no1	-0.7	-0.8	-0.9	-1.0	0.5	-0.1
COc1cccc(C(=O)NCCN2CCC3(CC2)C(=O)NCN3c2ccccc2)c1	-3.4	/	-0.7	2.9	2.0	-2.8
CC(C)c1ccc(N2C(=O)NC(=O)/C(=C/c3cnc(-c4ccccc4)nc3)C2=O)cc1	-0.8	1.3	-1.0	-2.5	-0.1	-0.8
CN1CCN(c2cccc3c2C(=O)c2ccccc2C3=O)CC1	-2.9	-0.2	-2.3	-7.6	-0.9	2.7
O=C1NC(=O)N(Cc2ccccc2)C(=O)/C1=C/N1CCCc2ccccc21	5.8*	2.8	0.0	4.0	-0.4	-4.2
CCOC(=O)CC[C@@H]1CC[C@]2(CCCN(Cc3cccnc3)C2)O1	3.1	/	-1.2	-0.1	-0.4	-4.0
Clc1cc(Cl)cc(CN2Cc3ccccc3-n3nncc3C2)c1	-3.0	/	-1.2	5.0	0.4	5.8
C=CC1C[N+]2(C)CCC1CC2C(O)c1ccnc2ccccc12 (stereo unspecified)	0.3	/	-1.8	2.8	0.8	1.5
COC(=O)C1CC(OC(C)=O)C(=O)[C@H]2C1(C)CC[C@H]1C(=O)OC(c3ccoc3)CC12C (stereo partly specified)	0.6	/	-0.7	2.1	0.8	-3.5
O=c1c2ccccc2nc(/C=C/c2ccccn2)n1-c1ccccc1	-1.6	-0.5	-0.7	10.5*	-0.8	0.6
Cc1ccsc1C(=O)C1CCCN(CCO)C1 (stereo unspecified)	0.1	4.8*	0.1	-3.5	0.4	-0.5
O=C1NC(=O)C(=Cc2cc(Cl)ccc2OCc2ccc(C(=O)O)cc2)C(=O)N1	-0.8	5.5*	-1.5	-0.8	0.4	-2.0
Fc1ccc2nc(-c3ccc(CN4CCC(n5nnc6ccccc65)CC4)cc3)c(-c3ccccc3)nc2c1	-1.5	/	-1.5	-1.5	-1.4	-1.9
SMILES	hcDAF-12 act	DAX1 inh-1	ssDAF-12 act	hgDAF12 agonist	DAX1 inh-2	SMARCA2 act
COc1cc(CN2CCNCC2)cc(OC)c1OC	0.8	-0.3	1.0*	4.7	-0.3	-2.4
O=C(c1cc2cc(F)ccc2[nH]1)N1CCC2(CC1)OCCO2	4.3	0.5	1.8*	2.9	0.7	2.5
Cc1ccc(-c2nc(N(C)C3CCN(C)CC3)c3ccccc3n2)cc1	6.0*	1.6	0.1	5.5	1.3	7.7
CCOC(=O)[C@]12Cc3cc(OC)ccc3[C@H]1N(CCC(=O)OC)C(=O)c1cc(OC)ccc12	-0.7	/	-1.4	3.1	2.6	-4.2
O=C(O)CCl	-0.9	/	-1.6	-1.1	0.6	-4.0
Cc1cc([P+](=O)O)c(C)n1-c1ccc(Br)cc1	4.5	-0.4	1.5*	1.3	-0.4	-0.1
Cn1cc(C=C2C(=O)NC(=O)NC2=O)c2ccccc21	5.3	-0.4	-0.3	0.1	-0.4	1.8
O=C(CF)NC(NC(=S)Nc1ccccc1O)C(Cl)(Cl)Cl (stereo unspecified)	2.9	4.9*	-1.0	-1.4	-1.1	-2.1
CC(NC(=O)OC1CC2CCC1(C)C2(C)C)P(=O)(Oc1ccccc1)Oc1ccccc1 (stereo unspecified)	-0.1	/	-0.1	2.5	/	/
COC(=O)c1c2[n+](cc3cc(OC)c(OC)cc13)CCc1cc(OC)c(OC)cc1-2	-0.1	4.5*	-1.5	1.3	0.0	-2.1
CC(C)C[C@H]1N=C(c2ccccc2)c2ccccc2N(CC(=O)NC(C)(C)C)C1=O	-1.5	/	-1.6	-1.6	0.3	-4.0
COc1cc(C(=O)O)cc(OC)c1OC	-2.4	8.4*	-1.0	1.5	0.3	-2.8
COc1cc2oc(=O)c(CC(=O)N3C[C@H]4C[C@@H](C3)c3cccc(=O)n3C4)c(C)c2cc1Cl	-1.1	4.8*	-0.8	6.0	1.1	-1.3
Nc1ccccc1C(=O)OCc1ccc([N+](=O)[O-])cc1	2.0	-0.6	-1.0	11.2*	-0.1	2.6
CN1CCN(Cc2cc(=O)n3ccsc3n2)CC1	0.6	0.8	-0.2	-0.6	0.8	-0.8
CN1C[C@H](O)[C@H]2C[C@@H]1c1ccccc1O2	-1.4	/	-0.8	-2.9	0.9	-1.9
O=C(CNS(=O)(=O)c1cccs1)N1CCC2(CC1)OCCO2	2.2	0.2	-1.0	2.2	1.6	3.6
N#CC[N+]1(CCCNP2(=O)C=C(c3ccccc3)OC(c3ccccc3)=C2)CCOCC1	-1.4	6.2*	-1.1	-1.3	0.6	-1.7
O=C(O)Cn1cc(/C=C2\C(=O)NC(=O)N(c3ccc(Cl)cc3)C2=O)c2ccccc21	2.2	-0.3	1.2*	-0.6	0.3	-1.2
COC(=O)C1C(c2ccc(C)cc2)CC2CCC1N2C (stereo unspecified)	0.4	/	-0.2	-4.9	0.5	3.5
OCC#CC[N+]1(CC#Cc2ccccc2)CCOCC1	2.5	4.3*	-1.6	1.0	0.0	-0.8
CSc1ncc(/C=C2/C(=O)NC(=O)N(c3ccc(C(C)C)cc3)C2=O)cn1	6.4*	-0.1	0.2	0.5	0.0	-2.0
CN(C)c1ccc(CCN2CCOCC2)cc1	3.4	1.4	1.2*	10.8*	0.9	5.3
CN1CCCCC1c1ccc(-c2cccnc2)nc1 (stereo unspecified)	-1.8	7.3*	0.5	4.7	1.8	-0.4
